# Results reported in PubChem BioAssay.
# Several values for one entry are separate records, joined by “and”; a condition that tells them apart may be missing. Equal values may be shown once. Values without a mark were called inactive. Entries that show only a call come without a potency. For some of these results: Potency and affinity values are given separately. Activity calls are given as the source filed them. Unless noted, the rule behind the calls is not given here.
# Assays:
# [1] = antimalarial activity against Dd2 strain (AID 2302;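 active = growth inhibition above 50% at the single 2 µM test dose, taken to imply half-maximal potency below 2 µM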); conditions: P. falciparum Dd2 in RBCs, LDH growth readout, 72 h; at 2 µM; active compounds read high
# [2] = human hepatoma cell viability loss – ATP luminescence, cytotoxicity control for P. falciparum antimalarial project, primary screen (AID 2303;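 active = inhibition above 50%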); conditions: HepG2 viability, 24-48 h, at 10 µM, active compounds read high
# [3] = biological target: L-lactate dehydrogenase (Plasmodium falciparum (isolate CDC / Honduras)) (UniProt Q27743); assay: PfLDH activity inhibition – cell lysate, 3D7 strain, counter-screen for P. falciparum growth inhibition project (AID 2304); conditions: P. falciparum 3D7 crude extract, LDH APAD/NBT absorbance; at 2 µM; active compounds read high
# [4] = inhibition of 3D7 malaria parasite growth – strain 3D7 (AID 2306); conditions: P. falciparum 3D7 erythrocytic growth, LDH absorbance, 72 h; at 2 µM; active compounds read high
# [5] = biological target: Calcium-dependent protein kinase 1 (Plasmodium falciparum (isolate 3D7)) (UniProt P62344); assay: PfCDPK1 kinase inhibitors, biochemical, TCAMS library (AID 1159585; cut-off not given, nearly all actives have IC50 up to about 0.98 µM;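 note: inhibitors leave more ATP so luminescence rises with inhibition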); conditions: recombinant PfCDPK1, Kinase-Glo ATP depletion luminescence
# [6] = biological target: Plasmodium falciparum protein kinase 6 (PK6, PF3D7_1337100) (UniProt Q8IDW1); assay: PfPK6 kinase inhibitors, biochemical, TCAMS library (AID 1159586); conditions: recombinant PfPK6, Kinase-Glo ATP depletion luminescence
# [7] = biological target: Protein kinase 7 (PK7), Plasmodium falciparum 3D7 (PF3D7_0213400) (UniProt Q7YTF7); assay: inhibition of Plasmodium PK7 catalytic activity – biochemical, TCAMS antimalarial set, Kinase-Glo luminescence (AID 1159587); conditions: recombinant PfPK7, Kinase-Glo ATP depletion luminescence
# [8] = biological target: Calcium-dependent protein kinase 4 (Plasmodium falciparum (isolate 3D7)) (UniProt Q8IBS5); assay: PfCDPK4 kinase inhibitors, biochemical, TCAMS library (AID 1159588; cut-off not given, nearly all actives have IC50 up to about 0.91 µM); conditions: recombinant PfCDPK4, Kinase-Glo ATP depletion luminescence
# Sequence of Calcium-dependent protein kinase 4 (Plasmodium falciparum (isolate 3D7)) (Q8IBS5 whole entry, looked up): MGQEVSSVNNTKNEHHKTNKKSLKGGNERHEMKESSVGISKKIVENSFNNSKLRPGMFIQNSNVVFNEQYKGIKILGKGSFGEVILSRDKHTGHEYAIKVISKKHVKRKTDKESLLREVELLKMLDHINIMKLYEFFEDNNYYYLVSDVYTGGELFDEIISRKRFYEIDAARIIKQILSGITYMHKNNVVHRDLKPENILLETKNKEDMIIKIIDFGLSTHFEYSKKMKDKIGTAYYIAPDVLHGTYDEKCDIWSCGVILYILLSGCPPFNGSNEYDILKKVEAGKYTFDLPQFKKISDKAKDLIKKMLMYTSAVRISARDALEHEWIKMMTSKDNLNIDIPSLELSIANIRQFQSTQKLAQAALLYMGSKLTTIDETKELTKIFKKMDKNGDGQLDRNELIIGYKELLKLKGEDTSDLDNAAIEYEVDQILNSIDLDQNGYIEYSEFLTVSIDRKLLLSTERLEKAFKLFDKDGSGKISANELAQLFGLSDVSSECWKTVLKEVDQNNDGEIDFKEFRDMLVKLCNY
# Sequence of L-lactate dehydrogenase (Plasmodium falciparum (isolate CDC / Honduras)) (Q27743 whole entry, looked up): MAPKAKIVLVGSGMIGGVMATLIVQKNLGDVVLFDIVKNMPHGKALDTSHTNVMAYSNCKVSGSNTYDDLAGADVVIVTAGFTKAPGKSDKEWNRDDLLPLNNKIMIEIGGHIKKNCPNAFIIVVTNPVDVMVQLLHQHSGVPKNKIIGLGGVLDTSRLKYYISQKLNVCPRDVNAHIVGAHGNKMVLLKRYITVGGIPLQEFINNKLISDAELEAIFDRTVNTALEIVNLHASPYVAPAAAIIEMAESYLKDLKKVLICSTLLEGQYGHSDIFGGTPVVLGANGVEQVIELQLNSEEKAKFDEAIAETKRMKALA
# Sequence of Calcium-dependent protein kinase 1 (Plasmodium falciparum (isolate 3D7)) (P62344 whole entry, looked up): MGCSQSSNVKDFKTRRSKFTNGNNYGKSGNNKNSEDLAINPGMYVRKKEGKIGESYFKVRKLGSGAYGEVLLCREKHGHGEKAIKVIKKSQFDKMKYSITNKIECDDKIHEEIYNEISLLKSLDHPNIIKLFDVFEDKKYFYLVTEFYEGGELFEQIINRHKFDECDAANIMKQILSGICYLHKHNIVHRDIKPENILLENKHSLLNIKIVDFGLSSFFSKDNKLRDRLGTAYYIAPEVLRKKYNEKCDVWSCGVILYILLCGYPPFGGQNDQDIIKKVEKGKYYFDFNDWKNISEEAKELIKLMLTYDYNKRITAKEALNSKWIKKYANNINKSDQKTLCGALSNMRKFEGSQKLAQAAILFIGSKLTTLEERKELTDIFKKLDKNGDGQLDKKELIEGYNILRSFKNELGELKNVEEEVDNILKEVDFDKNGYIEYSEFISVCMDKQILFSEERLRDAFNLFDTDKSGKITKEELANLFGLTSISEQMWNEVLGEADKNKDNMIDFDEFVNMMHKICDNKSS
# Sequence of Plasmodium falciparum protein kinase 6 (PK6, PF3D7_1337100) (Q8IDW1 1-305): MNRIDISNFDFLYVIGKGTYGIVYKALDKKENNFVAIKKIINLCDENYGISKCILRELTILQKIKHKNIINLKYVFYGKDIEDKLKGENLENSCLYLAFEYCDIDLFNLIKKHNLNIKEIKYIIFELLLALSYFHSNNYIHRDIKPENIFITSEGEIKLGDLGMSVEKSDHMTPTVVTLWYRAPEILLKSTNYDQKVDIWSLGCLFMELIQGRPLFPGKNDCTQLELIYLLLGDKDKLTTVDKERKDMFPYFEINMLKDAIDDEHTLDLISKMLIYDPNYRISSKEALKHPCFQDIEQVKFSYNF
# Sequence of Protein kinase 7 (PK7), Plasmodium falciparum 3D7 (PF3D7_0213400) (Q7YTF7 1-343): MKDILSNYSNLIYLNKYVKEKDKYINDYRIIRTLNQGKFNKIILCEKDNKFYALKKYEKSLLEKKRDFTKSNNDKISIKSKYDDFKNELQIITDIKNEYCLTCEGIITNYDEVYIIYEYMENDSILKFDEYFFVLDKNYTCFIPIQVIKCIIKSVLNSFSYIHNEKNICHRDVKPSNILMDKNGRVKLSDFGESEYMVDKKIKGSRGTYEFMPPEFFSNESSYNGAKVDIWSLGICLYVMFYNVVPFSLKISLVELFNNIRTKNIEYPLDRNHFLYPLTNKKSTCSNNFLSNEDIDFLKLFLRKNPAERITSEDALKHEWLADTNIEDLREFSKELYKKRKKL
Compound,growth inhibition [1],inhibition [2],inhibition [3],growth inhibition [4],outcome [5],outcome [6],outcome [7],outcome [8]
O=C(/C=C/c1ccc(Cl)c(Cl)c1)NCC1CCC(CN2CCC(c3c[nH]c4ccccc34)CC2)CC1 (centres undefined),93% (active),54% (active),4%,102% (active),inactive,inactive,inactive,inactive
OC(CNC1CCCCCCC1)c1ccc(Cl)c(Cl)c1 (centres undefined),99% (active),17%,-5%,100% (active),inactive,inactive,inactive,inactive
O=C1c2ccccc2CCC1CCN1CC=C(c2c[nH]c3ccccc23)CC1 (centres undefined),83% (active),5%,7%,89% (active),inactive,inactive,inactive,inactive
NCc1cccc(-c2cccc(CN(C(=O)Nc3ccccc3)C3CCN(Cc4ccccc4)CC3)c2)c1,8%,3%,-2%,99% (active),inactive,inactive,inactive,inactive
C1=C(c2c[nH]c3ccccc23)CCN(Cc2ccccc2)C1,80% (active),22%,-1%,91% (active),inactive,inactive,inactive,inactive
CCCCCCC(CC)c1cc(O)c2c(c1)OC(C)(C)c1ccncc1-2 (centres undefined),52% (active),-1%,-6%,94% (active),inactive,inactive,inactive,inactive
CC[C@H]1CN2CC[C@@H]1C[C@H]2[C@H](O)c1cc(N2CCC(C(N)=O)CC2)nc2ccc(OC)cc12,9%,17%,-5%,99% (active),inactive,inactive,inactive,inactive
CN(c1ccnc(Nc2ccc(CS(C)(=O)=O)cc2)n1)C1CCN(Cc2ccccc2)CC1,9%,10%,1%,83% (active),inactive,inactive,inactive,inactive
COC(=O)c1ccc(CC(C)NCC(O)c2cc(Cl)c(N)c(Cl)c2)cc1 (centres undefined),66% (active),-2%,-7%,91% (active),inactive,inactive,inactive,inactive
COc1cccc(CN2CCC(CCOC(c3ccccc3)c3ccccc3)CC2)c1O,99% (active),33%,3%,97% (active),inactive,inactive,inactive,inactive
O=C(CCc1ccco1)NC1CCN(CC2(c3ccc(Cl)cc3)CCC2)CC1,67% (active),-12%,-2%,99% (active),inactive,inactive,inactive,inactive
CC[C@H]1CN2CC[C@H]1C[C@H]2[C@H](O)c1cc(-c2ccc(C)cc2)nc2ccc(OC)cc12,99% (active),22%,6%,99% (active),inactive,inactive,inactive,inactive
Cc1[nH]c2cc(Cl)ccc2c1C1=CCN(CCCCC2(C)C(=O)Nc3ccccc32)CC1 (centres undefined),90% (active),-3%,0%,94% (active),inactive,inactive,inactive,inactive
CC(Cc1ccc(CSC(C)C)cc1)NCC(O)c1cccc(Cl)c1 (centres undefined),98% (active),11%,-8%,98% (active),inactive,inactive,inactive,inactive
S=C(Nc1ccccc1Cl)NC1CCC(CN2CCC(c3c[nH]c4ccccc34)CC2)CC1 (centres undefined),12%,31%,8%,90% (active),inactive,inactive,inactive,inactive
OC1(c2ccc(Cl)c(C(F)(F)F)c2)CCN(CCOC2c3ccccc3CSc3ccc(Cl)cc32)CC1 (centres undefined),58% (active),3%,6%,95% (active),inactive,inactive,inactive,inactive
CCCCCCCSc1ccc(CC(C)NCC(O)c2cccc(Cl)c2)cc1 (centres undefined),99% (active),94% (active),-3%,100% (active),inactive,inactive,inactive,inactive
CCCCCCCN1[C@@H]2CC[C@H]1CC(CCOc1ccnc3ccc(OC)cc13)C2 (some centres undefined),88% (active),23%,-1%,98% (active),inactive,inactive,inactive,inactive
CC(=O)N(Cc1cccc(-c2cccc(CNCCc3ccccc3)c2)c1)C1CCN(Cc2ccccc2)CC1,57% (active),22%,-3%,100% (active),inactive,inactive,inactive,inactive

Compound,growth inhibition [1],inhibition [2],inhibition [3],growth inhibition [4],outcome [5],outcome [6],outcome [7],outcome [8]
COc1ccc(OC)c(C=CC(=O)NC2CCC(CN3CCC(c4c[nH]c5ccccc45)CC3)CC2)c1 (centres undefined),62% (active),43%,-4%,98% (active),inactive,inactive,inactive,inactive
Cc1c(C)c2c(c(C)c1O)CC[C@@](C)(C(=O)N1CCC(CN3CCC(c4c[nH]c5ccccc45)CC3)CC1)O2,90% (active),21%,3%,98% (active),inactive,inactive,inactive,inactive
O=C(CCCCCc1ccccc1)NC1CCC(CN2CCC(c3c[nH]c4ccccc34)CC2)CC1 (centres undefined),5%,34%,-3%,86% (active),inactive,inactive,inactive,inactive
COC(=O)c1ccc(CC(C)NCC(O)c2cccc(C(F)(F)F)c2)c(Cl)c1 (centres undefined),98% (active),-10%,1%,99% (active),inactive,inactive,inactive,inactive
CC(=O)Nc1ccc(CN2CCC(N(C)c3cc(NC(=O)c4cccs4)ccn3)CC2)cc1,43%,-1%,2%,101% (active),inactive,inactive,inactive,inactive
Cc1[nH]c2ccccc2c1C1=CCN(CCN2CCCc3c(Br)cccc3C2=O)CC1,90% (active),10%,-1%,95% (active),inactive,inactive,inactive,inactive
CC[C@H]1CN2CC[C@H]1C[C@H]2[C@H](O)c1cc(-c2ccccc2C)nc2ccc(OC)cc12,98% (active),16%,2%,100% (active),inactive,inactive,inactive,inactive
Cc1ccc(CC(C)NC[C@H](O)c2cccc(Cl)c2)cc1 (some centres undefined),47%,15%,-3%,96% (active),inactive,inactive,inactive,inactive
O=C(Nc1ccccc1Cl)NC1CCC(CN2CCC(c3c[nH]c4ccccc34)CC2)CC1 (centres undefined),31% and 34%,32% and 37%,0% and -2%,98% (active) and 101% (active),inactive,inactive,inactive,inactive
CN1CC[C@H](N(Cc2ccccc2F)c2ccc(C#N)c(Cl)c2)C1,68% (active),18%,-6%,88% (active),inactive,inactive,inactive,inactive
CC[C@H]1CN2CC[C@H]1C[C@@H]2[C@H](O)c1ccnc2ccc(O)cc12,-4%,-3%,-2%,94% (active),inactive,inactive,inactive,inactive
C=CCOc1ccccc1CNCC(O)c1cccc(C(F)(F)F)c1 (centres undefined),98% (active),10%,-1%,99% (active),inactive,inactive,inactive,inactive
Cc1[nH]c2ccccc2c1C1=CCN(C[C@H]2C[C@@H]2C(=O)c2ccccc2)CC1,88% (active),18%,-3%,95% (active),inactive,inactive,inactive,inactive
FC(F)(F)c1ccc(NC(=S)N2CCC(CN3CCC(c4c[nH]c5ccccc45)CC3)CC2)cc1,45%,35%,-6%,100% (active),inactive,inactive,inactive,inactive
CC(=O)Nc1ccc(OCCN(CC(F)(F)F)c2ccc(C#N)cc2C(F)(F)F)cc1,83% (active),-1%,1%,81% (active),inactive,inactive,inactive,inactive
Cc1c(C)c2c(c(C)c1O)CC[C@](C)(C(=O)N1CCC(CN3CCC(c4c[nH]c5ccccc45)CC3)CC1)O2,98% (active),29%,2%,101% (active),inactive,inactive,inactive,inactive
O=C(/C=C/c1ccc(Cl)c(Cl)c1)N1CCC(CN2CCC(c3c[nH]c4cc5c(cc34)OCO5)CC2)CC1,75% (active),41%,-2%,102% (active),inactive,inactive,inactive,inactive
O=C(/C=C/c1ccc(Cl)c(Cl)c1)N1CCC(CN2CCC(c3c[nH]c4ccc(O)cc34)CC2)CC1,100% (active),44%,-7%,101% (active),inactive,inactive,inactive,inactive
CC(C)NC(=O)Cn1cc(C2CCN(CC3CCN(C(=O)/C=C/c4ccc(Cl)c(Cl)c4)CC3)CC2)c2ccccc21,55% (active),31%,-2%,97% (active),inactive,inactive,inactive,inactive
